{
  "source": "PubChem BioAssay",
  "note": "The source made the active and inactive calls. No rule for the calls is given here.",
  "data": [
    {"target": "Pantothenate synthetase (Mycobacterium tuberculosis (strain ATCC 25618 / H37Rv)) (UniProt P9WIL5)", "sequence (P9WIL5 whole entry, looked up)": "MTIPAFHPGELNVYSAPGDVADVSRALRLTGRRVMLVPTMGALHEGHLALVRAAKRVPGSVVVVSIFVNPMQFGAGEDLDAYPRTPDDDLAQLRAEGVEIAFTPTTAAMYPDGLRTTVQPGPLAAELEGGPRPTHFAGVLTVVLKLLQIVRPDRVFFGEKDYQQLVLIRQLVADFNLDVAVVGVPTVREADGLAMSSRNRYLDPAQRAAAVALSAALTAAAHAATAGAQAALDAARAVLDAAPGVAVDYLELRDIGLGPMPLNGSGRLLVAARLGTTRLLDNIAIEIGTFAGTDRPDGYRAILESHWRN", "assay": "Recombinant Mtb pantothenate synthetase (PanC) inhibitors, coupled enzyme, confirmatory (AID 375);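 also: 0% = full reaction with vehicle and 100% = no enzyme background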", "conditions": "coupled enzyme assay; at 10 µM, stronger effect = higher value", "values": [
      {"compound": "COc1ccc(-c2nc(CS(=O)CC(=O)N3CCCC3)c(C)o2)cc1", "note": "(centres undefined)", "inhibition": "0% (inactive)"},
      {"compound": "CCN1C(=O)c2ccccc2S(=O)(=O)c2ccc(C(=O)NCc3cccnc3)cc21", "inhibition": "0% (inactive)"},
      {"compound": "COCCNC(=O)NC(=O)COC(=O)Cc1ccc2c(c1)OCCO2", "inhibition": "4% (inactive)"},
      {"compound": "C[C@@H]1C[C@H]2[C@@H]3CCC4=CC(=O)C=C[C@]4(C)[C@@]3(F)[C@@H](O)C[C@]2(C)[C@@]1(O)C(=O)COP(=O)(O)O", "inhibition": "5% (inactive)"},
      {"compound": "Cc1cc(NC(=O)c2cc(-c3ccco3)on2)n(-c2ccccc2)n1", "inhibition": "0% (inactive)"},
      {"compound": "CC(C)(C)NC(=O)CN(Cc1cccs1)C(=O)c1csnn1", "inhibition": "0% (inactive)"},
      {"compound": "CC1(C)CNC(=O)CC(C)(C)N1O", "inhibition": "0% (inactive)"},
      {"compound": "COc1ccc(CNC(=O)c2cc(-c3ccc(OC)c(OC)c3)on2)cc1", "inhibition": "3% (inactive)"},
      {"compound": "O=C1c2ccccc2C(Nc2ccc(F)c(Cl)c2)N1Cc1ccco1", "note": "(centres undefined)", "inhibition": "3% (inactive)"},
      {"compound": "CCCC1CCC(C(=O)Nn2cnc3ccccc3c2=O)CC1", "note": "(centres undefined)", "inhibition": "1% (inactive)"},
      {"compound": "COC(=O)Cc1cc(=O)n(-c2ccccc2)[nH]1", "inhibition": "0% (inactive)"},
      {"compound": "O=C(c1ccc(Br)cc1)N1CCN(S(=O)(=O)c2ccccc2)CC1", "inhibition": "0% (inactive)"},
      {"compound": "CCCCc1c(O)nc(SCCN(C)C)n(-c2ccccc2)c1=O", "inhibition": "0% (inactive)"},
      {"compound": "CCOC(=O)c1c(-c2cccs2)csc1NC(=O)CCCC(=O)O", "inhibition": "0% (inactive)"},
      {"compound": "Cc1ccc2nc(SCC(=O)NCc3ccco3)c(C#N)cc2c1", "inhibition": "0% (inactive)"},
      {"compound": "Cc1ccccc1Cn1cc(/C=N/n2cnnc2)c2ccccc21", "inhibition": "0% (inactive)"},
      {"compound": "COc1ccccc1N1CCN(C(=O)CCNS(=O)(=O)c2ccc3c(c2)CCC(=O)N3)CC1", "inhibition": "0% (inactive)"},
      {"compound": "CCOC(=O)C(CC)Sc1nc2c(c(=O)[nH]c(=O)n2C)n1C/C=C(/C)Cl", "note": "(centres undefined)", "inhibition": "8% (inactive)"},
      {"compound": "O=S(=O)(Nn1cnnc1)c1ccccc1Cl", "inhibition": "0% (inactive)"},
      {"compound": "O=C(Nc1ccc2snnc2c1)N1CCSCC1", "inhibition": "0% (inactive)"},
      {"compound": "COC(=O)c1cc(=O)nc2sc(-c3cccs3)nn12", "inhibition": "8% (inactive)"},
      {"compound": "O=C(O)c1cc(/C=N\\O)ccc1OCc1ccccc1", "inhibition": "3% (inactive)"},
      {"compound": "CCOC(=O)COc1ccc(C2NC(C(=O)O)CS2)cc1", "note": "(centres undefined)", "inhibition": "0% (inactive)"},
      {"compound": "O=C(Cn1ncc2c1-c1ccccc1OC2)N1CCN(c2ccccn2)CC1", "inhibition": "0% (inactive)"},
      {"compound": "CCOC(=O)c1cnc(SCC)[nH]c1=O", "inhibition": "0% (inactive)"},
      {"compound": "CC(NC(=O)C1CCCN(S(=O)(=O)c2cccs2)C1)c1ccccc1", "note": "(centres undefined)", "inhibition": "0% (inactive)"},
      {"compound": "Cc1nc2ccc(S(=O)(=O)NCC(=O)N3CCCCC3)cc2s1", "inhibition": "0% (inactive)"},
      {"compound": "CCOC(=O)c1[nH]c2ccccc2c1NC(=O)C(CC)CC", "inhibition": "8% (inactive)"},
      {"compound": "Cc1ccc(NC(=O)c2ccco2)c(NC(=O)c2cccs2)c1", "inhibition": "0% (inactive)"},
      {"compound": "O=C(CSCCSCC(=O)c1ccco1)c1ccco1", "inhibition": "0% (inactive)"},
      {"compound": "CC(NCCc1ccc(O)cc1)C(O)c1ccc(O)cc1", "note": "(centres undefined)", "inhibition": "0% (inactive)"},
      {"compound": "COc1cc(C(=O)Nc2cccc(-c3nc4cc(C)ccc4o3)c2)cc(OC)c1OC", "inhibition": "3% (inactive)"},
      {"compound": "COc1ccc(NC(=O)CN2CCN(S(=O)(=O)c3ccc(Cl)cc3)CC2)cc1", "inhibition": "13% (inactive)"},
      {"compound": "Cc1ccc(-n2ncc3c(=O)n(CC(=O)NCc4ccco4)cnc32)cc1", "inhibition": "0% (inactive)"},
      {"compound": "O=C(Nc1ccncc1)c1cccc(F)c1", "inhibition": "6% (inactive)"},
      {"compound": "NC(=O)C1(N2CCCCC2)CCN(C2CC(=O)N(Cc3cccs3)C2=O)CC1", "note": "(centres undefined)", "inhibition": "0% (inactive)"},
      {"compound": "Cc1ccccc1CN1CCNC1=O", "inhibition": "0% (inactive)"},
      {"compound": "O=S(=O)(c1cccc2nsnc12)N1CCN(c2ncccn2)CC1", "inhibition": "0% (inactive)"},
      {"compound": "CCn1c(=O)cc(SCC(=O)N2CCOCC2)c2ccccc21", "inhibition": "11% (inactive)"}
    ]}
  ]
}
